p53ts 32C tox – p53ts cell cytotoxicity, permissive temperature. 0.93% of 130,000 active. H1299-p53A138V at 32C, ATP luminescence viability, 24 h. Potency, µM (titrated, usually from 46.1 µM), hits mostly cytotoxic; also: nearly all actives have a fitted effect of over 55% in size
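H1299-p53 A138V cells (temperature-sensitive p53) exposed 24 h to up to 46 uM compound at 32C, where p53 is wild-type in conformation. Viability read as ATP luminescence and normalised to DMSO and 100 uM tamoxifen. AC50 fitted with the Hill equation.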
p53ts 39C kill – kills p53ts cells at the nonpermissive temperature; H1299-p53A138V viability at 39C, ATP luminescence, 24 h; Potency, µM (series often up to 46.1 µM), actives largely listed as cytotoxic; 1.5% of 130,000 active; AID 902; also: nearly all actives have a fitted effect of over 55% in size
IkB signaling – suppresses IkB signaling in ABC-DLBCL reporter cells | ABC-DLBCL IkBa-CBG/CBR dual luciferase ratio, 4 h; response scale: scaled: untreated 0%, proteasome inhibitor 100% | Potency, µM (titrated, usually from 57.1 µM) | 0.04% of 110,000 active | AID 445; active = well fitted curve in the direction sought with a large enough effect in the signal ratio, not every such curve was filed as active; inconclusive = small, poorly fitted or top-dose-only effect, or a change in a side signal; the % refers to the signal ratio;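 also: the direction sought is a rising ratio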
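Curves were fitted separately to fusion (green), unfused (red) and ratio luminescence, then classed by r2, magnitude and activity. Cells: OCI-Ly3, 4 h compound plus doxycycline at 37C; 10 uM MG-132 defined full response.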
Hsp90 Hop PPI – changes Hsp90-Hop TPR2A binding signal, up or down; AlphaScreen TPR2A-His6 binding biotin-Hsp90 C-terminal peptide; AID 595; Potency, µM (series often up to 57 µM); 0.44% of 71,000 active; active = well fitted curve in either direction with a large enough effect; inconclusive = small, poorly fitted or top-dose-only effect, or another doubt
IMPase inh – IMPase inhibition in cells; P97697; CHO-M1 cells, IP1 accumulation, HTRF TR-FRET ratio; inhibition (IP1 accumulation), % at 46.1 µM; 120,000 tested, under 10 active; AID 901; active = well fitted curve in the direction sought with a large enough effect in the signal ratio, not every such curve was filed as active; inconclusive = small, poorly fitted or top-dose-only effect, or a change in a side signal; inactive = no such curve, though single readings can be large or run the other way; the % refers to the signal ratio;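 also: cells stimulated with carbachol in lithium chloride buffer; higher means more IMPase inhibition seen as more IP1 and lower FRET ratio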
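Carbachol-driven Gq signalling in CHO-M1 cells (2000/well) generates IP1. Compounds that block IMPase raise IP1 and so reduce the FRET signal from Eu-anti-IP1 and d2-IP1 after a 10 min room-temperature lysis.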
FLuc inh – inhibitors of firefly luciferase. 2.2% of 72,000 active. AID 411. P08659. purified firefly luciferase, luminescence, 8 min. Potency, µM (doses to about 57.1 µM), hits mostly inhibitors; also: nearly all actives have a fitted effect of over 40% in size
Target sequence (P08659 whole entry, looked up): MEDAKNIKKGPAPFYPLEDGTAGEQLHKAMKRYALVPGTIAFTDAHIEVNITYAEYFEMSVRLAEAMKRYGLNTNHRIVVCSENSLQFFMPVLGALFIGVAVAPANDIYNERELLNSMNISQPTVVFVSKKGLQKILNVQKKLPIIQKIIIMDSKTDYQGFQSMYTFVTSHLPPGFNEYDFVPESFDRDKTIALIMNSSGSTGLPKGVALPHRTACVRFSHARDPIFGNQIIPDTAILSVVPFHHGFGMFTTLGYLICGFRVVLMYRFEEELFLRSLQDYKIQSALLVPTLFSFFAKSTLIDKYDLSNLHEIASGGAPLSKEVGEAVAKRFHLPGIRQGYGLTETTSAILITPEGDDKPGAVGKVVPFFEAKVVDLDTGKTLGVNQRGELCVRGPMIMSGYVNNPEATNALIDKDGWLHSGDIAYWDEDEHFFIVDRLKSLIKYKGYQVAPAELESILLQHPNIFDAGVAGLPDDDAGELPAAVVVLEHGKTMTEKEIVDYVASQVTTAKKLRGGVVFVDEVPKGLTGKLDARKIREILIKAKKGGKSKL
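Luminescence read-out after 8 min at room temperature; enzyme reaction used luciferin plus 10 uM ATP (linear range) in imidazole buffer pH 7.2 with KCl, MgCl2, Tween 20 and BSA. Each sample was run as a titration.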
Numbers stand for hits; 0 = inactive; ? = inconclusive; - = no result shown; ! = not confirmed by another sample; [ ] = another dose, or the depositor's remark. The entries come from a sample that favours hits as a whole. Unless noted, calls follow the shape of the dose curve; as a rule, active = well fitted curve in the direction sought with a large enough effect; inconclusive = small, poorly fitted or top-dose-only effect, or another doubt; inactive = no such curve, though single readings can be large; an effect the other way counts as inactive or inconclusive.

SMILES | p53ts 32C tox | p53ts 39C kill | IkB signaling | Hsp90 Hop PPI | IMPase inh | FLuc inh
Cc1ccc(-c2nnc3ccccc3c2C(=O)Nc2cccc(C(F)(F)F)c2)cc1 | 0 | 0 | 0 | - | - | -
CCCNC(=O)Nc1ccc2c(c1)nc(C)n2C | - | - | - | - | 0 | -
Cc1cc(NC(=O)N2CCC(CN3CCCCCC3)CC2)ccc1Br | 0 | - | - | - | - | -
CS(=O)(=O)N1CCCC(C(=O)NCc2ccccc2Cl)C1 (stereo not given) | 0 | 0 | 0 | 0 | 0 | 0
COC(=O)c1ccc(-c2cc(C(=O)O)c3cc4c(cc3n2)OCCO4)cc1 | ? | ? | 0 | 0 | 0 | 3.16µM
COc1cccc(C(=O)N2CCCCC2CCN2CCCCC2)c1 (stereo not given) | 0 | 0 | 0 | - | - | -
CCc1nc(-c2cc(S(=O)(=O)N3CCN(c4ccccc4F)CC3)ccc2OC)no1 | 0 | 0 | 0 | - | - | -
c1ccc(Nc2nc(-c3cccnc3)cs2)nc1 | ? | 16µM | ? | 0 | 0 | 4µM
O=C(c1cc(-c2ccccc2)nc2ccccc12)N1CCN(c2ccccn2)CC1 | 0 | 0 | ? | 0 | 0 | 20µM
COc1cccc(N2CCN(C(=O)CCCn3c(=O)[nH]c4ccc(Br)cc4c3=O)CC2)c1 | 13µM | 0 | ? | - | - | -
CC1CCN(c2ncnc3c2cnn3-c2ccccc2)CC1 | - | - | - | - | 0 | -
O=C(Nc1cccc(-c2cn3ccccc3n2)c1)c1cnccn1 | 0 | 0 | 0 | 0 | 0 | 3.98µM
COc1nc(C)ccc1-c1noc(-c2ccccn2)n1 | 10µM | 10µM | 0 | 0 | 0 | ?
O=C(Cn1cc(SCc2ccc(F)cc2)c2ccccc21)N1CCCCC1 | 0 | 0 | ? | - | - | -
Cc1nn(C(=O)c2ccc3c(c2)OCO3)c(N)c1-c1ccccc1 | 12.6µM | ? | 0 | 0 | 0 | 2µM
Cc1ccc(C)c(CSc2nc(-c3ccccc3F)nc3c2Cc2c(CO)cnc(C)c2O3)c1 | 0 | 0 | 0 | - | - | -
Cc1ccccc1Nc1nc(N)c(C(=O)c2ccccc2Cl)s1 | 0 | 0 | ? | - | - | -
CCOC(=O)c1ccc2nc(NC(=O)c3cccs3)sc2c1 | ? | ? | ? | 0 | 0 | 7.94µM
COC(=O)c1ccc(NC(=O)c2ccc3c(c2)OCO3)cc1 | 0 | 0 | ? | 0 | 0 | 0
O=C(O)CC[C@@H](NC(=O)c1ccccc1C(=O)O)C(=O)O | 0 | 0 | 0 | 0 | 0 | 0
CN1CCc2cc(NC(=O)Nc3cccnc3)ccc21 | ? | ? | 0 | 0 | 0 | ?
Brc1ccc(-c2nc(-c3ccccn3)no2)o1 | 7.94µM | 6.31µM | ? | 0 | 0 | 3.16µM
O=C(CCCN=C1NS(=O)(=O)c2ccccc21)OCC(=O)N1CCc2ccccc21 | 0 | 0 | 0 | 0 | 0 | 32µM
CCn1cnc2sc(-c3ccccc3)cc2c1=O | 0 | 0 | 0 | 0 | 0 | 13µM
Nc1nc2c(c(=O)[nH]1)CN(CCCN1CCOCC1)CN2 | 0[9.22 µM] | 0[9.22 µM] | 0[11.4 µM] | 0[11 µM] | - | 0[11.4 µM]
SMILES | p53ts 32C tox | p53ts 39C kill | IkB signaling | Hsp90 Hop PPI | IMPase inh | FLuc inh
O=C(NC1=NC2CCCCC2N1)c1ccccc1 (stereo not given) | ? | ? | ? | 0 | 0 | 1.26µM
O=C(Nc1ccc2sccc2c1)c1ccc(Cl)s1 | 0 | ? | ? | 0 | 0 | 1.58µM
Oc1ccc(CNc2ccccc2F)c2cccnc12 | 0 | 0 | 0 | 5.01µM | 0 | 0
Cc1ccc(-c2csc3ncnc(Sc4nnc(CN5CCCCCC5=O)o4)c23)cc1 | 25µM | ? | ? | 0 | 0 | 0
Nc1cccc(-c2cn3ccsc3n2)c1 | ? | 25.1µM | 0 | - | - | -
CN(C)CCCN1c2ccccc2Sc2ccc(Cl)cc21 | ? | 10µM! | 0 | 0 | 0 | 0
COc1ccc2c(c1)Cc1sc(NC(=O)c3cccc(Cl)c3)nc1-2 | ? | 25µM | 0 | - | - | -
COc1ccc(NS(=O)(=O)c2ccc3c(c2)n(C)c(=O)n3C)cc1 | - | - | - | - | 0 | -
CCN(c1ccccc1)S(=O)(=O)c1nnc(NC(=O)c2cccs2)s1 | 1µM | 1.3µM | 0 | - | - | -
Oc1ccc(CN2CCCCC2)c2cccnc12 | 0 | ? | - | - | 0 | -
Oc1ccc(-c2nc(-c3ccc(F)cc3)c(-c3ccncc3)[nH]2)cc1 | 0 | 0 | ? | 0 | 0 | 1.3µM!
O=C(Nc1ccc(F)cc1F)c1c2c(nc3ccccc13)C(=O)N(C1CCCCC1)C2 | 0 | ? | ? | - | - | -
CCOc1ccc(/C=C/c2nc(C#N)c(N3CCC(C)CC3)o2)cc1 | 0 | 0 | ? | - | - | -
COc1ccc2c(c1)[C@]1(C)CCC[C@](C)(CO)[C@@H]1CC2 | - | - | 0[11.4 µM] | 0 | - | 0[11.4 µM]
COc1ccc(-c2noc(N3CCC(C(=O)N(C)c4cc(Cl)ccc4OC)CC3)n2)cc1 | 0 | 0 | 0 | - | - | -
COc1ccc(Cl)cc1NC(=O)CCCS(=O)(=O)c1nc(-c2ccc(OC)c(OC)c2)cc(C(F)(F)F)n1 | ? | 3.16µM | ? | - | - | -

Compound activity (PubChem)
